From PubChem BioAssay (Tox21)
Results filed as inconclusive are left out. Values without a mark were called inactive. Calls follow the shape of the dose curve; as a rule, active = well fitted cell-killing curve with a large enough effect in the repeat runs; inconclusive = weak or mixed curves, or effect the other way; inactive = flat fitted curve, though single readings scatter.

Experiment: qHTS RealTime-Glo MT Cell Viability Assay in HepG2 cells - 40 hour (AID 1224870); also: nearly all actives have a fitted effect of over 50% in size
Settings: RealTime-Glo luminescence; series mostly up to 76.8 µM; activity change, negative = cytotoxic: at the top concentration
Procedure, shortened: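 HepG2 cells mixed with RealTime-Glo MT reagents (NanoLuc plus cell-permeant prosubstrate) were seeded at 600 cells/well, incubated 5 h at 37 C/5% CO2, then pinned with compounds in DMSO; nonlytic luminescence tracked viability during 40 h treatment.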
% is scaled to controls: 0 for no effect and ±100 for the full control effect.

Compound	activity change, negative = cytotoxic
O=C1c2ccccc2C(=O)c2ccccc21	0.48% [at 15.8 µM]
Clc1ccccc1N1CCNCC1	1.68% [at 35.3 µM]
CC(C)(C)NCC(O)c1cc(Cl)c(N)c(Cl)c1 (stereo not drawn)	0.149% [at 35.3 µM]
Nc1ccccc1Cl	3.48%
Nc1cc(Cl)ccc1O	3.45%
COc1ncc(F)c2nc(S(=O)(=O)Nc3c(F)cccc3F)nn12	-2.66% [at 35.3 µM]
CN(N=O)C(N)=O	-2.2%
CCCCCCBr	3.65%
ClC(Cl)Br	0.499%
CC(C)CC#N	0.722%
N#CC(O)c1ccccc1 (stereo not drawn)	-0.532%
COC(=O)C(c1ccccc1)C1CCCCN1 (stereo not drawn)	0.179%
COc1ccc2c(c1OC)CN1CCc3cc4c(cc3C1C2)OCO4 (stereo not drawn)	-5.61% [at 35.3 µM]
C=C(C)CN(CC)c1c([N+](=O)[O-])cc(C(F)(F)F)cc1[N+](=O)[O-]	0.071%
Nc1c(Br)cc([N+](=O)[O-])cc1[N+](=O)[O-]	0.129%
CNCC(=O)c1ccc(O)c(O)c1	0.686% [at 35.3 µM]
CS(=O)(=O)c1cc(C(F)(F)F)ccc1C(=O)c1cnoc1C1CC1	-2.21%
COC(=O)C(C)Oc1ccc(Oc2ccc(Cl)cc2Cl)cc1 (stereo not drawn)	0.673%
Nc1cnn(-c2ccccc2)c(=O)c1Cl	2.96%

Compound	activity change, negative = cytotoxic
CCCSC(=O)N(CCC)CCC	-1.36%
CC(C(=O)c1ccccc1)N(C)C (stereo not drawn)	-0.654% [at 35.3 µM]
CCCCOC(=O)[C@@H](C)Oc1ccc(Oc2ccc(C#N)cc2F)cc1	0.448%
NC(=O)O	4.99%
CCCSP(=O)(OCC)Oc1ccc(Br)cc1Cl (stereo not drawn)	-1.18% [at 35.3 µM]
COC(=O)c1c(C(F)F)nc(C(F)(F)F)c(C2=NCCS2)c1CC(C)C	-1.16%
C#C[C@]1(O)C=C[C@H]2[C@@H]3CCC4=CC(=O)CC[C@@H]4[C@H]3CC[C@@]21CC	-0.548% [at 35.3 µM]
COc1ccc(C(=O)N2CCCC2=O)cc1	-0.395% [at 35.3 µM]
ClC(Cl)C(Cl)Cl	2.49%
O=[N+]([O-])c1ccc(CBr)cc1	-2.76%
CCN(CC)C(=O)[C@@H]1C=C2c3cccc4[nH]cc(c34)C[C@H]2N(C)C1	-8.81% [at 200 µM]
COC(=O)C1=CCCN(C)C1	-0.0059% [at 35.3 µM]
CCC1(c2ccccc2)C(=O)N=C(O)NC1=O (stereo not drawn)	1.75%
CNNC	0.793%
CNC(=O)Oc1c(C(C)(C)C)cc(C)cc1C(C)(C)C	0.182%
Cc1ncc(CNC(=O)N(CCCl)N=O)c(N)n1	4.16% [at 35.3 µM]
CCC#N	2.5%
O=[N+]([O-])c1ccc2c3c(cccc13)CC2	3.51%
CC1CCCCC1NC(=O)Nc1ccccc1 (stereo not drawn)	-0.0938%
